The target of experiment [1] is RecQ-like DNA helicase BLM (Homo sapiens) (UniProt P54132). Description: qHTS Validation Assay for Inhibitors of Bloom's syndrome helicase (BLM) (AID 2364). The method, boiled down:
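BLM 50 nM in 25 mM Tris-HCl pH 8.0, 5 mM NaCl, 2 mM MgCl2, 1 mM DTT, 0.01% Tween-20, 2.5 ug/ml poly(dI-dC); 15 min cpd preinc, RT. Start: 200 nM forked DNA + 2 mM ATP (final). TAMRA read, 2 reads 2 h apart.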
Background: Quantitative high-throughput screening tests each substance at several concentrations.

Experiment [2] in a line: Cytometric Cell-Based qHTS for Inhibitors of the mTORC1 Signaling Pathway in MEF (Tsc2-/-, p53-/-) Cells (AID 2660). Note: potency is the fitted concentration of half-maximal effect. The method, boiled down:
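Tsc2-/-, p53-/- MEFs (empty vector) exposed to compound 24 h at 37 C, fixed, stained with Alexa-488 anti-phospho-rpS6 Ser235/236 and propidium iodide. Acumen laser scanning; phospho-S6/PI ratio thresholded against 7.5 nM rapamycin, reported as % positive cells.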

Experiment [3] can be described thus: High Content Imaging Cell-Based qHTS for Inhibitors of the mTORC1 Signaling Pathway in MEF (Tsc2-/-, p53-/-) Cells (AID 2666).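 Note: percent of cells scored positive for phospho-rpS6 Ser235/236 immunostaining by imaging.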 Note: potency is the fitted concentration of half-maximal effect. The method, boiled down: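 Read-out: % positive cells per well, with thresholds from highest- and lowest-signal wells, based on phospho-rpS6 (Ser235/236) intensity normalized to Hoechst nuclear stain. Cells: Tsc2-/-, p53-/- MEFs carrying empty vector; compound 24 hrs, 37 degree Celsius.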

A short description of experiment [4]: High Content Imaging Cell-Based qHTS for Inhibitors of the mTORC1 Signaling Pathway in MEF Cells (AID 2667). Note: potency is the fitted concentration of half-maximal effect. The method, boiled down:
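MEF (Tsc2-/-, p53-/-, WT Tsc2 re-expressed); cpd 24 h, 37 °C; PFA fix; Alexa-488 anti-p-rpS6 Ser235/236, PI, Hoechst; IN Cell imaging; Hoechst/Alexa-488 intensity ratio; % active cells, thresholds set from rapamycin and DMSO wells.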

The target in experiment [5] is Ubiquitin carboxyl-terminal hydrolase 2 (Homo sapiens) (UniProt O75604). Description: qHTS Validation Assay for Inhibitors of Ubiquitin-specific Protease USP2a Using CHOP2 as the Reporter (AID 463106). The method, boiled down:
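USP2 core (10nM final) was preincubated with compound for 30min at RT in 20mM Tris-HCl pH 8.0, 2mM CaCl2, 2mM beta-mercaptoethanol, 0.05% CHAPS. Ub-CHOP2 and reporter substrate (25nM each) were added, and fluorescence (Ex 485/Em 531nm) was read after 60min.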

The target in experiment [6] is DNA polymerase III PolC-type (Bacillus subtilis (strain 168)) (UniProt P13267). Put plainly: qHTS Validation Assay for the Inhibitors of DNA Replication in Gram-Positive Bacteria (AID 485295).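 Note: reconstituted holoenzyme with PolC plus beta clamp SSB and primase; PicoGreen fluorescence of double-stranded DNA made on primed circular M13 template; series mostly up to about 57 µM.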 The method, boiled down: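 Double-stranded DNA product detected by PicoGreen fluorescence after EDTA quench. Compound incubated with B. subtilis holoenzyme (PolC, beta subunit, SSB, primase) before substrate addition; primed replication of M13Gori with dNTPs and NTPs at room temperature; DMSO defines 0% inhibition.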
Chain of DNA polymerase III PolC-type (Bacillus subtilis (strain 168)) (P13267 whole entry, looked up): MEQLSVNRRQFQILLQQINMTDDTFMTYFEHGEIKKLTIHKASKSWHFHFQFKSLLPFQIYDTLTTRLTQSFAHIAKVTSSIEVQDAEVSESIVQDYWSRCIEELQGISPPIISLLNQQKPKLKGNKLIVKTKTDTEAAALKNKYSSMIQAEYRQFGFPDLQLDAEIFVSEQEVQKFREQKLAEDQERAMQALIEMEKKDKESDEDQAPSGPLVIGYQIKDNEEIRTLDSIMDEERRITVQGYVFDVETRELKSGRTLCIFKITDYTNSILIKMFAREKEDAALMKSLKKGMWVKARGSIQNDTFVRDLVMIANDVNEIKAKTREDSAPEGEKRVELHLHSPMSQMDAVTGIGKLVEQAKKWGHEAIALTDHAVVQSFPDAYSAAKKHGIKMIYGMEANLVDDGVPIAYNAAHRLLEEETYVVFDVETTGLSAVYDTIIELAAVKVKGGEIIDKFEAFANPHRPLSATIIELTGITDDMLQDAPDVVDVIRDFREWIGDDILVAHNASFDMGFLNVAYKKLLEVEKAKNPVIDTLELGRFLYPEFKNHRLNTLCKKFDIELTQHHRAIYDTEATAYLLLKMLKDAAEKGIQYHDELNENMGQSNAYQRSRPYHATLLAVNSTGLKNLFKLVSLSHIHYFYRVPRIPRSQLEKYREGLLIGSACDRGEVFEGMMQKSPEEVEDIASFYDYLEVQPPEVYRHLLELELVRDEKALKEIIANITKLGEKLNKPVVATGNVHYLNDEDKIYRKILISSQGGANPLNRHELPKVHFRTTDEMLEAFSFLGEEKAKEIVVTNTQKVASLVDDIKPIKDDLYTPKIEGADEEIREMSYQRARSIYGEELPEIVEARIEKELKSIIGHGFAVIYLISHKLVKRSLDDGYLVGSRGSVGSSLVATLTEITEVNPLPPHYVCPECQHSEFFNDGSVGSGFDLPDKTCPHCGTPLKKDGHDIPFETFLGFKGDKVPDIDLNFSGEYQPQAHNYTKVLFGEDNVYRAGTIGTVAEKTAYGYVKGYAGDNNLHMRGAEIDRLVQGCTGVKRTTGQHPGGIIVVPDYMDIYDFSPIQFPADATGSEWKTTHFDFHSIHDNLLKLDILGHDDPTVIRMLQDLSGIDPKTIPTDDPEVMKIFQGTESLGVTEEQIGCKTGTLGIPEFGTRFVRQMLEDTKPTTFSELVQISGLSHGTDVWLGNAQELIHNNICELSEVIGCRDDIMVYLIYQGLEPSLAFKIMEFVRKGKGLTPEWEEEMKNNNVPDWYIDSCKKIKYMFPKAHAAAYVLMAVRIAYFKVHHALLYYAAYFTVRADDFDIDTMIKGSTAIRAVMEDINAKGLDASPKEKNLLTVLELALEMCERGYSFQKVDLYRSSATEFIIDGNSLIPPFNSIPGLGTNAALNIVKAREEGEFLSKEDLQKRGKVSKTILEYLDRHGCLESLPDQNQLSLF

Experiment [7] deals with Tumor susceptibility gene 101 protein (Homo sapiens) (UniProt Q99816). Description: qHTS Validation Assay for Iinhibitors of HIV-1 Budding by Blocking the Interaction of PTAP/TSG101 (AID 485342; calls by dose curve). The method, boiled down:
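Fluorescence polarization of 50 nM FITC-PTAP peptide bound to 10 uM Tsg101 binding domain was read after 20 min room-temperature incubation with compounds, in 10 mM HEPES pH 7.5, 0.15 M NaCl, 0.01% Tween 20.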

The nature of experiment [8]: Validation screen for small molecules that induce DNA re-replication in MCF 10A normal breast cells (AID 463097). Note: nearly all actives have a fitted effect of over 60% in size. Note: potency is the fitted concentration of half-maximal effect. The method, boiled down:
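Read-out is Hoechst total nuclear intensity by fluorescence scanning imager, flagging increased high-DNA-content nuclei. Compounds were incubated with MCF 10A cells for 48 hr (37 C, 5% CO2) before 40 min staining.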

Experiment [9] in a line: qHTS Validation Assay to Find Inhibitors of Chronic Active B-Cell Receptor Signaling (AID 485345; active = well fitted curve in the direction sought with a large enough effect in the main read-out, with a control signal flat, not every such curve was filed as active; note: potency is the fitted concentration of half-maximal effect). The method, boiled down:
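TMD8 ABC-DLBCL cells with dox-inducible green luciferase–IκBα fusion and red native luciferase; compounds 46 uM–3 nM, 4 h at 37C with doxycycline in 0.5% FBS IMDM. Green/red ratio normalized to basal and 10 uM MG-132.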

Drawing on PubChem BioAssay (NCATS), this text covers Potency and outcome for 21 compounds.

Results filed as inconclusive are left out. Calls of active or inactive are those of the source. Unless noted, calls come from the whole dose curve; as a rule, active = well fitted curve in the direction sought with a large enough effect; inconclusive = small, poorly fitted or top-dose-only effect, or another doubt; inactive = no such curve, though single readings can be large; an effect the other way counts as inactive or inconclusive.

Chain of Tumor susceptibility gene 101 protein (Homo sapiens) (Q99816 whole entry, looked up, the tested form may be a part): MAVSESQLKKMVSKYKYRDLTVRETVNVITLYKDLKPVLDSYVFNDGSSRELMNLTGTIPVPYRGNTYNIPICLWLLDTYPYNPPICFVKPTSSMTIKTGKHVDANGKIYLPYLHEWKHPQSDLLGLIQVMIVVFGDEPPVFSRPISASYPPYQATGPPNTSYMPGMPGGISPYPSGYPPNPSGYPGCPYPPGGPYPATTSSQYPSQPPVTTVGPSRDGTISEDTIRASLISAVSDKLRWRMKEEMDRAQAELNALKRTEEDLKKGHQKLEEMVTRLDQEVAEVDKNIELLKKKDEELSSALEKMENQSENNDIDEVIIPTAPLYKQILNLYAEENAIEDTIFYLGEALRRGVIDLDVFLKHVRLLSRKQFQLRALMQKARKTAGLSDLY
Chain of Ubiquitin carboxyl-terminal hydrolase 2 (Homo sapiens) (O75604 whole entry, looked up): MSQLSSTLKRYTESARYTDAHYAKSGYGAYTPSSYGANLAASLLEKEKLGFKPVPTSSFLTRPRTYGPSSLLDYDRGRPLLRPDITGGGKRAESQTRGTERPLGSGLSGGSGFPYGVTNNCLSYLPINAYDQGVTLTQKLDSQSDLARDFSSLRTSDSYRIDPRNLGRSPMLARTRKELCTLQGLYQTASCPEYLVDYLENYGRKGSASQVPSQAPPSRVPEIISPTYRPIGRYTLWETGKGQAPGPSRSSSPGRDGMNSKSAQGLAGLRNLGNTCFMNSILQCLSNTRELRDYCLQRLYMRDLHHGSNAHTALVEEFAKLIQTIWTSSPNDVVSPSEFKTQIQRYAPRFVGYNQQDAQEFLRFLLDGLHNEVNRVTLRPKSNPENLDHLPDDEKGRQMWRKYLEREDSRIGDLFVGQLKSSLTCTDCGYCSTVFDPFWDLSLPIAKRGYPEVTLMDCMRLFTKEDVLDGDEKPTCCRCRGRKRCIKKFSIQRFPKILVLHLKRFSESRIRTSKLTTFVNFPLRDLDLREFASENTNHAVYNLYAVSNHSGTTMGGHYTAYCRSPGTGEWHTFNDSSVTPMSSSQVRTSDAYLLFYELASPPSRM
Chain of RecQ-like DNA helicase BLM (Homo sapiens) (P54132 whole entry, looked up): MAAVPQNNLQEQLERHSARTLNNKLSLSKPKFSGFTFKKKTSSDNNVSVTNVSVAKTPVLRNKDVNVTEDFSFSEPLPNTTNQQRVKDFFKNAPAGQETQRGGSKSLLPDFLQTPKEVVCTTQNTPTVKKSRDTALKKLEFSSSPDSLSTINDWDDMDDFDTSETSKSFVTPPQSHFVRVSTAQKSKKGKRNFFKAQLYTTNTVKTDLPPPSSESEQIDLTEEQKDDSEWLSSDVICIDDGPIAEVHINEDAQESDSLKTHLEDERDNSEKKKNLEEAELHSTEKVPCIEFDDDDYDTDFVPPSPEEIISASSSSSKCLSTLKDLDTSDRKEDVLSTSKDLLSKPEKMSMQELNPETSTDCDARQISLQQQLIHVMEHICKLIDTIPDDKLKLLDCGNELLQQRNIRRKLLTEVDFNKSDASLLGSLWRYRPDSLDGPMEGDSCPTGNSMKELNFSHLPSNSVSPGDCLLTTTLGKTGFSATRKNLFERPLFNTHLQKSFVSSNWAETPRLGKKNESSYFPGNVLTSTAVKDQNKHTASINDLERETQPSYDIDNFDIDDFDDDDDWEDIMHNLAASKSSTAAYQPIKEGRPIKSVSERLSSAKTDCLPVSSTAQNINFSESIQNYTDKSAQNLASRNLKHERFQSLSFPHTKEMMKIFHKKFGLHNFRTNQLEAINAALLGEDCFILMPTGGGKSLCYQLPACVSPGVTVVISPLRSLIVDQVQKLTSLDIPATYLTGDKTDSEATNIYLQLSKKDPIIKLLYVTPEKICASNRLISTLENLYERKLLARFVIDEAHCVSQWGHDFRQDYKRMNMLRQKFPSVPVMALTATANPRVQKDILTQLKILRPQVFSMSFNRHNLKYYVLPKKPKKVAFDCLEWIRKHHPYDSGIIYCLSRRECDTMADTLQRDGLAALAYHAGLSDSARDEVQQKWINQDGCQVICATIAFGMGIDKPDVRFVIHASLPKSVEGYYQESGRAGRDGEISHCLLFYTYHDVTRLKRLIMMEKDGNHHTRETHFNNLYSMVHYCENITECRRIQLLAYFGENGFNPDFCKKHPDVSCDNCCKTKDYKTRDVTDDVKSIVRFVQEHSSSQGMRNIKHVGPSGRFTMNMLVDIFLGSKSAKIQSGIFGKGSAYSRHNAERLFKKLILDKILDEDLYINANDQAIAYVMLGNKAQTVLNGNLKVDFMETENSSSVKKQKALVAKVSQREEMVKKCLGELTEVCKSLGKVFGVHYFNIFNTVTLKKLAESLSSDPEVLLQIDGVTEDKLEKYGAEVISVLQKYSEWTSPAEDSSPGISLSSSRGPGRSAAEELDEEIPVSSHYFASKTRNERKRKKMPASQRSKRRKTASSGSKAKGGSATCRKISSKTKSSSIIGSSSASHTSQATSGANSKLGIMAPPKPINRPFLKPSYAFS

As for `NC(=NCc1ccccc1)NC(=O)c1nc(Cl)c(N)nc1N`, the Potency entry in [1], in experiment [2], in [3], in experiment [4] and in [6] was “inactive” in each case. Besides, the call in [5] and in experiment [7] was inactive.

On to `O=C1c2ccccc2-c2n[nH]c3cccc1c23`, for which the Potency entry in experiment [1], in experiment [2], in experiment [3], in [4], in experiment [8] and in [6] was “inactive” in each case. The call in [5] and in experiment [7] was inactive.

For `C[C@@H](N)C1CCC(C(=O)Nc2ccncc2)CC1` (some centres undefined), the Potency entry in experiment [1], in experiment [2], in experiment [3], in experiment [4], in [8] and in experiment [6] was “inactive” each time. Besides, the Potency entry in experiment [9] was “inactive”. Besides, the call in [5] and in experiment [7] was inactive.

For the compound `CC(=O)N1CCN(c2ccc(OC[C@H]3CO[C@](Cn4ccnc4)(c4ccc(Cl)cc4Cl)O3)cc2)CC1`, the Potency entry in [2], in [3], in experiment [4] and in experiment [6] was “inactive” each time. The compound was called inactive in [5] and in experiment [7].

As for `Nc1ccn([C@@H]2O[C@H](CO)[C@@H](O)C2O)c(=O)n1` (some centres undefined), the Potency entry in [3], in experiment [6] and in [9] was “inactive” throughout. Also, the result in experiment [5] and in [7] was inactive.

Take `O=C(O)c1cccnc1Nc1cccc(C(F)(F)F)c1`: the Potency result in experiment [1], in experiment [2], in [3], in experiment [4] and in experiment [6] was “inactive” each time. In addition, the result in [5] and in experiment [7] was inactive.

On to `Cc1cc(O)c2c(c1)C(=O)c1cc(O)cc(O)c1C2=O`, for which the Potency result in experiment [2], in experiment [3] and in experiment [4] was “inactive” throughout. Further, the compound was classed as inactive in experiment [5] and in experiment [7].

Consider `Cc1nc2n(c(=O)c1CCN1CCC(c3noc4cc(F)ccc34)CC1)CCCC2`, for which the Potency result in [1] and in experiment [8] was “inactive” each time.

As for `COc1cc2nc(N3CCN(C(=O)C4CCCO4)CC3)nc(N)c2cc1OC` (centres undefined), the Potency result in [1], in [2], in experiment [3], in experiment [4], in experiment [8] and in experiment [6] was “inactive” in each case. The compound was called inactive in experiment [5] and in experiment [7].

`NCCCCNCCCN`: the Potency entry in experiment [1], in experiment [4], in experiment [8], in [6] and in experiment [9] was “inactive” in each case. The call in experiment [5] and in [7] was inactive.

As for `O=c1ccc2ccc(O)c(O)c2o1`, the Potency entry in [1], in experiment [2], in experiment [3], in experiment [4], in experiment [8] and in [6] was “inactive” throughout. The Potency entry in experiment [9] is “inactive”. Moreover, the outcome in [5] and in [7] was inactive.

With `O=C1NC(=O)C(c2ccccc2[N+](=O)[O-])=C1Nc1ccc(O)c(Cl)c1`, the Potency result in [2], in [3], in [4], in [6] and in [9] was “inactive” each time. The call in [5] and in [7] was inactive.

As to `O=c1cc(N2CCOCC2)oc2c(-c3ccccc3)cccc12`, the Potency in experiment [2] was 3.69 µM (active); in experiment [3], 9.27 µM (active); in [4], 0.414 µM (active); in experiment [9], 2.59 µM (active). Besides, the call in experiment [5] and in experiment [7] was inactive. Moreover, the Potency entry in [6] is “inactive”.

As for `C[C@H](Cc1ccc(O)c(O)c1)[C@@H](C)Cc1ccc(O)c(O)c1`, the Potency result in [2], in experiment [3] and in experiment [4] was “inactive” in each case. The outcome in experiment [5] and in [7] was inactive.

In the case of `CCN(CC)C(=S)SSC(=S)N(CC)CC`, the Potency entry in experiment [1], in experiment [4] and in experiment [6] was “inactive” each time. For the same compound, in experiment [3], the Potency is 1.85 µM (active). In addition, the call in experiment [5] and in [7] was inactive.

For the compound `O=C(CCc1ccc(O)cc1)c1c(O)cc(O)cc1O`, the Potency result in experiment [1], in [2], in experiment [3], in experiment [4], in [8] and in [6] was “inactive” each time. In addition, the Potency entry in experiment [9] was “inactive”. Besides, the outcome in experiment [5] and in [7] was inactive.

With `Oc1ccc(-c2nc(-c3ccc(F)cc3)c(-c3ccncc3)[nH]2)cc1`, the Potency result in [2], in experiment [3], in [4] and in experiment [6] was “inactive” throughout. Further, the call in experiment [5] and in experiment [7] was inactive.

For `CCOC(=O)C(C)Oc1cccc2c(=O)n(CC(=O)Nc3ccc4c(c3)OCCO4)ccc12` (centres undefined), the Potency result in [2], in [3], in experiment [4] and in [6] was “inactive” in each case. Also, the call in experiment [5] and in [7] was inactive.

With `CC(=O)O[C@H]1C(=O)[C@@]2(C)C([C@H](OC(=O)c3ccccc3)[C@]3(O)C[C@H](OC(=O)[C@H](O)[C@@H](NC(=O)c4ccccc4)c4ccccc4)C(C)=C1C3(C)C)[C@]1(OC(C)=O)CO[C@@H]1C[C@@H]2O` (some centres undefined), the Potency entry in [2], in experiment [3], in experiment [6] and in [9] was “inactive” in each case. The Potency in experiment [8] was 0.0224 µM (active). Moreover, the compound was classed as inactive in experiment [5] and in [7].

Regarding `COc1cc2c(cc1OC)C1CC(=O)C(CC(C)C)CN1CC2` (centres undefined), the Potency result in experiment [2], in [3], in [4] and in experiment [6] was “inactive” in each case. Also, the result in experiment [5] and in [7] was inactive.

Regarding `O=C1c2c(O)cc(O)cc2OC(c2ccc(O)c(O)c2)C1O` (centres undefined), the Potency entry in [2], in experiment [3], in experiment [4], in experiment [6] and in experiment [9] was “inactive” throughout. Further, the call in [5] and in experiment [7] was inactive.
